SMILES strings stand for the structures. Hit rate of the full screen: of about 2,300 compounds, about 20 (0.9%) were called active. This is one part of a sample in which actives are shown more often than they occur.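 How the source made its calls: active means mean percent activation across replicates above the counterscreen hit cutoff of 9.17%; inactive means the rest.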

In the experiment the target is Glucose-dependent insulinotropic receptor (Homo sapiens) (UniProt Q8TDV5). The experiment can be described thus: GPR119 activators in beta-arrestin cells, confirmation, counter-screen for GPR151 activator project, cell-based, PathHunter beta-arrestin, luminescence, set 2 (AID 1508607).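 Further: 0% = median of sample wells and 100% = wells given EA reagent.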 The conditions noted are these: 90 min, at 11.2 µM, active compounds read high.
Glucose-dependent insulinotropic receptor (Homo sapiens), sequence (Q8TDV5 whole entry, looked up): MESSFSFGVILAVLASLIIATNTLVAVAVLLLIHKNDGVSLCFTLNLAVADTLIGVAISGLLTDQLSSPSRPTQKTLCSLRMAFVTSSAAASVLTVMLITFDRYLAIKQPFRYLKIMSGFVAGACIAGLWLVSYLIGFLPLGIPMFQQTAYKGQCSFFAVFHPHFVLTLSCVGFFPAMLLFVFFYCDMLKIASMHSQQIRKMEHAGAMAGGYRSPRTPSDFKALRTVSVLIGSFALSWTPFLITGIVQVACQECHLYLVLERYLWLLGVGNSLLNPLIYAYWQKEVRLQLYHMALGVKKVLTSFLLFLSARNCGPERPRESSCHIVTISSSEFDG
Take `C=CCOc1ccc(/C=C2\NC(=S)N(c3ccc(OC)cc3)C2=O)cc1`: the activation was 1.06% (inactive).

On to `O=C(O)c1cc([N+](=O)[O-])c(C(=O)O)cc1Oc1ccc(Cl)cc1`, for which the activation was 3.33% (inactive). Consider `O=S(=O)(NCCC12CC3CC(CC(C3)C1)C2)c1cccc2nsnc12`, for which the activation was 0.9% (inactive).

In the case of `O=C(NCCO)C(=O)Nc1cccc(Cl)c1Cl`, the activation was 1.5% (inactive). For `COc1ccc(Br)cc1CNC(=O)Cc1c(C(=O)O)[nH]c2ccccc12`, the activation was 4.16% (inactive). As to `COc1ccc(-c2nc3c(=O)n(C)c4ccccc4c3o2)cc1`, the activation was -4% (inactive). To `CC1CCC(=NNC(=O)c2ccccc2O)CC1` (stereo not drawn) belongs -3.51% (inactive); to `COc1ccc(-c2nc(-c3ccc(NC(=O)c4ccc(Br)o4)cc3)no2)cc1OC`, 14.8% (active).

In the case of `COC(=O)C1=C(N)n2c(s/c(=C\c3ccc(Cl)cc3)c2=O)=C(C(=O)OC)C1c1ccc(Cl)cc1` (stereo not drawn), the activation was -5.44% (inactive). Next, `CCC(C)NC(=O)c1cc(=O)[nH]c2ccc(Br)cc12` (stereo not drawn): 47.8% (active). To `C=CCNc1nnc(-c2cc3c(CO)cnc(C)c3oc2=O)s1` belongs -2.69% (inactive); to `CC(C)c1onc(C(=O)Nc2cc(Cl)ccc2O)c1[N+](=O)[O-]`, -3.34% (inactive); to `Cc1cccc(N2CCN(C(=O)c3ccc(S(=O)(=O)c4ccc(F)cc4)c([N+](=O)[O-])c3)C(C)C2)c1` (stereo not drawn), 14.7% (active). Regarding `O=S(=O)(/C=C/c1ccccc1)N1c2ccccc2C=CC1c1c[nH]c2ccccc12` (stereo not drawn), the activation is -5.1% (inactive). Next, `Nc1ncc(Br)cc1S(=O)(=O)Nc1cc(F)ccc1F`: -0.83% (inactive). Next, `COc1ccccc1C(=O)COC(=O)C1(C)CC1(Cl)Cl` (stereo not drawn): 5.89% (inactive); `O=C(CN1C(=O)C(c2ccccc2)=NC12CCCC2)Nc1ccccc1`: -0.92% (inactive). Next, `CC[C@@H](C(=O)C(C)[C@@H](O)[C@H](C)CCc1ccc(C)c(O)c1C(=O)O)C1OC(CC)(C2CC[C@](O)(CC)[C@H](C)O2)C[C@@H]1C` (stereo partly drawn): 29.8% (active).

Take `COc1ccc(C2C(C(=O)OCCc3ccccc3)=C(C)NC3=C2C(=O)CCC3)cc1O` (stereo not drawn): the activation is 3.23% (inactive). To `O=C(Nc1ccccc1C(F)(F)F)c1cnn2c(C(F)(F)F)cc(-c3ccco3)nc12` belongs -0.72% (inactive). To `CCOc1ccc(-c2nc(CSCC(=O)NCC3CCCO3)c(C)o2)cc1` (stereo not drawn) belongs 0.12% (inactive); to `O=C(c1cccc(S(=O)(=O)N2CCOCC2)c1)N1CCCc2ccccc21`, -5.28% (inactive); to `CCOc1ccc(S(=O)(=O)N(CC(=O)NCCSc2ccccc2)c2ccccc2)cc1`, -2.47% (inactive). Consider `COc1cc(/C=N/NC(=O)CCCC(=O)N/N=C/c2ccc(O)c(OC)c2)ccc1O`, for which the activation is -0.52% (inactive). As for `O=C(O)c1ccc(CN(Cc2ccc(Cl)cc2)C(=S)Nc2ccc(Oc3ccccc3)cc2)cc1`, the activation was -1.29% (inactive). Next, `Cc1ccc(/C=N/NC(=O)c2ccc(O)cc2O)cc1`: -2.17% (inactive); `CC(=O)c1ccc(NCN2C(=O)C3CC=C(Cl)CC3C2=O)cc1` (stereo not drawn): 2.21% (inactive); `Cc1ccccc1-n1cc(-c2ccccc2)[nH]c1=S`: -4.28% (inactive). To `CCc1ccc(C2CC(c3ccccc3)Nc3nc(N)nn32)cc1` (stereo not drawn) belongs 3.26% (inactive); to `CC(=O)c1c(C)[nH]c(C(=O)N2CCN(c3ncccn3)CC2)c1C`, -3.09% (inactive); to `CN(C)c1ccc(/C=C(\C#N)C(N)=C(C#N)C#N)cc1`, 4.1% (inactive). Next, `CSc1nc2sccn2c(=O)c1C(=O)NCc1ccccc1Oc1ccccc1`: -1.15% (inactive). Regarding `Cc1cc2oc3c(c(=O)c2cc1C)C(c1ccc(O)cc1)N(CCCN1CCOCC1)C3=O` (stereo not drawn), the activation was 2.08% (inactive). Next, `CC(C)C1Nc2c(O)cc(Cl)c([N+](=O)[O-])c2C2C=CCC21` (stereo not drawn): 10.3% (active); `Cc1ccc2c(c1)NC(C)(C)c1sn(-c3ccc(C(C)C)cc3)c(=S)c1-2`: 1.46% (inactive). Next, `O=C(Nc1cc(Cl)ccc1Cl)c1ccccc1O`: -0.02% (inactive); `CC1CC(C)(C)NC(=S)N1CC(=O)N1CCN(Cc2ccc3c(c2)OCO3)CC1` (stereo not drawn): -1.14% (inactive); `COCCNC(=O)c1cccc(OC2CCN(Cc3cc4ccccc4o3)CC2)c1`: 0.69% (inactive). With `COc1ccc(-c2nnc3sc(NC(=O)C(C)C)nn23)cc1`, the activation is -0.23% (inactive). In the case of `Cc1ccn2c(-c3csc(Nc4ccccc4)n3)c(C)nc2c1`, the activation was -1.87% (inactive). To `CCC(C)NC(=O)c1ccc(-n2c(=S)[nH]c3ccccc3c2=O)cc1` (stereo not drawn) belongs 0% (inactive). Consider `COc1ccc(C(=O)Nn2c(-c3ccc(F)cc3)nc3ccccc3c2=O)cc1Br`, for which the activation is -2.33% (inactive). As for `N#C/C(=C/c1cc(Cl)ccc1Cl)c1nc2ccccc2c(=O)[nH]1`, the activation was -3.12% (inactive). Take `COc1ccc2nc(N3CCCC(C(=O)NCCCOC(C)C)C3)sc2c1` (stereo not drawn): the activation is 0.71% (inactive). To `CCOC(=O)N1CCN(C(=O)c2ccc3c(c2)NC(=O)C(CSCc2cc(C)ccc2C)N3)CC1` (stereo not drawn) belongs 2.54% (inactive); to `C=CCN1C(=O)/C(=C2\SC(N3CCCCC3)=NC2=O)c2cc(Br)ccc21`, 2.45% (inactive); to `CC(C)CC(=O)NCC1CCC2(CCN(Cc3ccccc3F)CC2)O1` (stereo not drawn), 2.66% (inactive).

As to `Cc1ccc(OC(C)c2nc(-c3ccc(OCC(N)=O)cc3)no2)cc1C` (stereo not drawn), the activation was 8.62% (inactive). To `COc1ccc(CCNc2ccnc(Nc3ccc(-n4ccnc4)cc3)n2)cc1` belongs 12.4% (active). Next, `Cc1c(C(=O)NCCC2CCCN2C)sc2ncnc(NCc3ccco3)c12` (stereo not drawn): 3.32% (inactive). Next, `Cc1nc2n(n1)C(c1ccc(Cl)cc1)C=C(c1ccc(Cl)cc1)N2` (stereo not drawn): -0.05% (inactive). For `O=C(CC(c1ccccc1)c1ccccc1)N1CCN(c2cccc(Cl)c2)CC1`, the activation was -2.36% (inactive). `CCOc1cc(/C=C2/C(=N)N3OC(C)=CC3=NC2=O)ccc1OCc1ccc2c(c1)OCO2`: the activation is 2.7% (inactive). Next, `CCOC(=O)c1cc(-c2ccccc2)sc1NC(=O)c1ccc(OC)c(OC)c1`: -1.86% (inactive); `CCOC(=O)N1CCN(C(=S)Nc2ccc(C)cc2)CC1`: 2.12% (inactive). To `COc1ccc(C[C@H](N)C(=O)N[C@@H]2[C@@H](CO)OC(n3cnc4c(N(C)C)ncnc43)[C@@H]2O)cc1` (stereo partly drawn) belongs -4.23% (inactive). Consider `CC(C)c1ccc(N=c2c([N+](=O)[O-])nn(-c3ccccc3)n2O)cc1`, for which the activation was 5.25% (inactive).

Consider `Cc1ccc2c(c1)c(=O)c1ccccc1n2CC(=O)Nc1cccc(Cl)c1C`, for which the activation was -2.08% (inactive). To `O=C(C1CCCN1S(=O)(=O)c1ccc(Cl)cc1)N1CCOCC1` (stereo not drawn) belongs 2.3% (inactive); to `CC1CC(C)CN(C(=O)Cn2cc(C=O)c3ccccc32)C1` (stereo not drawn), 0.05% (inactive). Next, `COc1ccc(CCn2c(-c3ccc(Cl)cc3)csc2=Nc2ccc(F)cc2)cc1OC`: 0.18% (inactive). Next, `Fc1ccc(-c2cnc3ccc(NCCCN4CCOCC4)nn23)cc1Cl`: 2.09% (inactive); `COc1ccc(C(=O)NCC2(c3ccccc3)CCCC2)cc1[N+](=O)[O-]`: -1.92% (inactive); `COc1ccc(-n2ncc3c(Nc4cc(OC)ccc4OC)ncnc32)cc1`: 4.1% (inactive). `Cc1cccc(Cn2c(=O)c3ccccc3n3nncc23)c1`: the activation is 3.36% (inactive).

For `COc1ccc(OC)c(-n2c(O)c(/C=C3\C=CC=N3)c(=O)[nH]c2=O)c1`, the activation was 1.81% (inactive). To `COc1ccc(N2CCN(C(=O)c3ccc(SCc4ccccc4F)c([N+](=O)[O-])c3)CC2)cc1` belongs 0.52% (inactive). Consider `O=C(CNc1ccccc1)N/N=C/c1cccc(Oc2ccccc2)c1`, for which the activation was -3.18% (inactive).

The record behind these values is PubChem BioAssay AID1508607 (The Scripps Research Institute Molecular Screening Center, 2020).
